# In PubChem BioAssay:
# Activity calls are given as the source filed them. Unless noted, how the calls were made is not given here.
# What was measured:
# [1] = A549 cell viability effects, profiling panel, calcein-AM fluorescence, 48 h, basal (AID 1162); conditions: higher = more signal; further: test concentration not given here
# [2] = adipocyte viability effects, profiling panel, cell-based, 3T3-L1 adipocytes, calcein-AM fluorescence, 48 h, basal (AID 1163); conditions: 3T3-L1 adipocytes viability, higher = more signal; further: test concentration not given here
# [3] = HepG2 cell viability effects, profiling panel, calcein-AM fluorescence, 48 h, basal (AID 1164); conditions: higher = more signal; further: test concentration not given here
# [4] = MM1S cell viability effects, profiling panel, calcein-AM fluorescence, 48 h, basal (AID 1165); conditions: higher = more signal;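 further: viability of MM1S multiple myeloma cells under basal unstimulated conditions; test concentration not given here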
# [5] = basal RPMI8226 viability, no added stimulus, profiling panel, cell-based, calcein-AM fluorescence, 48 h, PK04 Diversity Set (AID 1166); conditions: RPMI8226 myeloma viability, higher = more signal;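 further: cells grown under basal conditions without added stimulus; test concentration not given here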
# [6] = basal HepG2 mitochondrial membrane potential changes, profiling panel, cell-based, JC-1 fluorescence, 24 h, 100 nL compound (AID 1167); conditions: higher = more signal; further: test concentration not given here
# [7] = basal 3T3-L1 adipocyte mitochondrial potential changes, profiling panel, cell-based, JC-1 fluorescence, 3T3-L1 adipocytes, 24 h, 100 nL compound (AID 1168); conditions: JC-1 mitochondrial fluorescence, higher = more signal, called active from +8 up or from −8 down; further: test concentration not given here
# [8] = basal RPMI8226 mitochondrial membrane potential changes, profiling panel, cell-based, JC-1 fluorescence, 24 h, 100 nL compound (AID 1169); conditions: RPMI8226 myeloma, JC-1 mitochondrial potential fluorescence, higher = more signal; further: test concentration not given here
# [9] = basal MM1S mitochondrial membrane potential changes, profiling panel, cell-based, JC-1 fluorescence, 24 h, 100 nL compound (AID 1170); conditions: higher = more signal; further: test concentration not given here
# [10] = A549 lung cancer cell viability effects, profiling panel, resazurin fluorescence, 24 h, PK04 Diversity Set (AID 1171); conditions: higher = more signal, called active from +8 up or from −8 down; further: test concentration not given here
# [11] = HepG2 liver cancer cell viability effects, profiling panel, resazurin fluorescence, 24 h, PK04 Diversity Set (AID 1172); conditions: higher = more signal; further: test concentration not given here
# [12] = basal S. cerevisiae growth modulation, no modifier, primary screen, OD600, strain BY4716, 24 h, basal condition (AID 1173); conditions: OD600, 24 h, higher = more signal, called active from +8 up or from −8 down
# [13] = MM1S myeloma cell viability, profiling panel, resazurin fluorescence, basal, 24 h, PK04 Diversity Set (AID 1174); conditions: higher = more signal, called active from +8 up or from −8 down;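 further: MM1S multiple myeloma cell line; test concentration not given here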
# [14] = target: Dihydroorotate dehydrogenase (quinone), mitochondrial (Plasmodium falciparum (isolate 3D7)) (UniProt Q08210); assay: PfDHODH enzyme inhibitors, primary screen, biochemical, C-terminal His tag, absorbance 600 nm (AID 1175); conditions: DCIP absorbance 600 nm, higher = more signal, called active from +8 up or from −8 down;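 further: recombinant parasite enzyme with a five histidine tag at its C terminus; test concentration not given here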
# [15] = P. aeruginosa biofilm formation inhibitors, primary screen, strain PAO1, LB-PBS medium, absorbance 600 nm (AID 1176); further: test concentration not given here; conditions: P. aeruginosa PAO1 growth/biofilm, A600, 12 h; higher = more signal
# [16] = S. cerevisiae RM11-1a growth modifiers, primary screen, strain RM11-1a, OD600, basal, 24 h (AID 1177); conditions: OD600, 24 h, higher = more signal, called active from +8 up or from −8 down;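 further: cultures grown under basal conditions with no added stressor; test concentration not given here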
# [17] = E. coli acrAB mutant growth effects, primary screen, E. coli filamentation inducers, strain DRC39, OD650, 24 h (AID 1178); conditions: higher = more signal, called active from +8 up or from −8 down;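 further: growth measured as culture turbidity by optical density at 650 nm; test concentration not given here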
# [18] = E. coli acrAB mutant growth effects, primary screen, E. coli filamentation inducers, strain DRC39, OD650, 48 h (AID 1179);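 further: screen aims at cell division blockers that make cells filament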; conditions: E. coli DRC39 delta-acrAB growth, higher = more signal, called active from +8 up or from −8 down
# [19] = RPMI8226 myeloma cell viability, profiling panel, resazurin fluorescence, basal, 24 h, PK04 Diversity Set (AID 1180); conditions: higher = more signal;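 further: RPMI8826 multiple myeloma cell line at 5000 cells per well; test concentration not given here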
# [20] = target: E3 ubiquitin-protein ligase XIAP (Homo sapiens) (UniProt P98170); assay: XIAP binders, primary screen, biophysical, small-molecule microarray, fluorescence 635 nm (AID 1181); conditions: small-molecule microarray binding, higher = more signal;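 further: score merges 667 nm emission and signal to noise over triplicate slides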
# Sequence of E3 ubiquitin-protein ligase XIAP (Homo sapiens) (P98170 whole entry, looked up): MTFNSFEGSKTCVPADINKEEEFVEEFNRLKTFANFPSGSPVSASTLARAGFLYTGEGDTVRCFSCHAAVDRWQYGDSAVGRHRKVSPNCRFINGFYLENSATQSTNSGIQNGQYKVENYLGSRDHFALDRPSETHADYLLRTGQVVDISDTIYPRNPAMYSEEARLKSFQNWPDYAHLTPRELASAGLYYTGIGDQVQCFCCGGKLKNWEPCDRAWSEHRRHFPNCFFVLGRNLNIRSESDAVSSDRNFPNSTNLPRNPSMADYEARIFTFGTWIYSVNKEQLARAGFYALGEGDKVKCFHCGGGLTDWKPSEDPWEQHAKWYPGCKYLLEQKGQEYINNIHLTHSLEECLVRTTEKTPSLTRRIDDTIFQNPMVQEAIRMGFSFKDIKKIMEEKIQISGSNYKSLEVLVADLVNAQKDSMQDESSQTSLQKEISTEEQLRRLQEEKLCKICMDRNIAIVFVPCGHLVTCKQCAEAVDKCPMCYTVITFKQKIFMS
# Sequence of Dihydroorotate dehydrogenase (quinone), mitochondrial (Plasmodium falciparum (isolate 3D7)) (Q08210 whole entry, looked up): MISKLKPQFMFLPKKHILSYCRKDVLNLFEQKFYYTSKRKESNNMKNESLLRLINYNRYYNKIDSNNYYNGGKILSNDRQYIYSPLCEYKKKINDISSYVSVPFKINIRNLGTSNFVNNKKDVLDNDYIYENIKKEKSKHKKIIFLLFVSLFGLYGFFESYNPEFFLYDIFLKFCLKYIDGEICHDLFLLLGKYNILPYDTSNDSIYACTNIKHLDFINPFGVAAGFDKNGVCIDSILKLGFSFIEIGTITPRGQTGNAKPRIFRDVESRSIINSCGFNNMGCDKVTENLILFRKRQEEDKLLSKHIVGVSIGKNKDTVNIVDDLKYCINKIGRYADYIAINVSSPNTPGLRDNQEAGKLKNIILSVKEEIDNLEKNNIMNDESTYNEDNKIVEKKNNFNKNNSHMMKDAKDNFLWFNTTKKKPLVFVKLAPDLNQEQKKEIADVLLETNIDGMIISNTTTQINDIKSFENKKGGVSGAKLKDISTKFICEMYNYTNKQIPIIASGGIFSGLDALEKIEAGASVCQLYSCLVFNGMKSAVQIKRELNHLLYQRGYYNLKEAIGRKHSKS
Compound,z-score [1],z-score [2],z-score [3],z-score [4],z-score [5],z-score [6],z-score [7],z-score [8],z-score [9],z-score [10],z-score [11],z-score [12],z-score [13],composite z-score [14],z-score [15],z-score [16],z-score [17],z-score [18],z-score [19],composite z-score [20]
CC(C)[C@H]1NC(=O)[C@@]23C(=O)N[C@@H](Cc4ccccc4)C2[C@H](C)[C@@]2(C)O[C@H]2C3/C=C/CCC/C=C/CNC(=O)[C@H](Cc2ccccc2)NC1=O (stereo not given in full),-0.315,0.532,0.304,-0.837,-1.6,1.18,-0.499 (inactive),-0.157,1.84,-1.25 (inactive),-1.15,-1.76 (inactive),-0.457 (inactive),0.112 (inactive),-0.471 (inactive),-0.201 (inactive),-0.297 (inactive),-0.786 (inactive),0.0125,-0.039
COc1cc2c(cc1O)C(c1cccs1)N(Cc1sc3ccccc3c1Cl)CC2 (stereo not given),-3.77,0.623,-4.6,-3.27,-4.2,-3.1,-0.197 (inactive),-0.894,-0.194,-0.403 (inactive),-1.05,-1.41 (inactive),-0.519 (inactive),-1.72 (inactive),-0.131 (inactive),-0.0369 (inactive),-0.0316 (inactive),-0.89 (inactive),-0.94,0.134
CN(C)CCCC[C@@H]1NC(=O)[C@@H]2C[C@H](C(=O)O)[C@H](c3cccc(OCCO)c3)N2C1=O,0.0184,0.13,0.201,0.238,0.312,1.05,-0.864 (inactive),-0.804,0.174,0.593 (inactive),-0.0398,-0.79 (inactive),0.472 (inactive),-0.126 (inactive),0.808 (inactive),-0.547 (inactive),-0.175 (inactive),0.494 (inactive),0.259,-0.0398
COCC1C2CC[C@H]3C(OCc4ccc(OC)cc4)OC[C@]4(C)[C@H]3C2=C(CN4C(=O)OC(C)(C)C)[C@H](C)C1COC (stereo not given in full),-0.226,0.335,0.919,-2.64,-4.48,5.54,-0.664 (inactive),-0.205,-1.22,-0.0834 (inactive),-0.819,-0.316 (inactive),-0.79 (inactive),-0.566 (inactive),0.796 (inactive),-0.688 (inactive),-0.705 (inactive),0.286 (inactive),-0.723,0.441
CCCCCCCCCCC(O)C1C=CC2C(=O)N(c3ccccc3)C(=O)C2N1Nc1ccccc1F (stereo not given),0.059,-0.849,-0.016,-0.598,-0.105,-0.777,-0.45 (inactive),-0.415,-0.193,0.162 (inactive),0.0366,0.864 (inactive),-0.361 (inactive),0.742 (inactive),0.819 (inactive),0.719 (inactive),-0.717 (inactive),0.555 (inactive),-0.335,0.174
COCCOC(=O)N1C(=O)[C@@]2(c3cc(C#CCNC(N)=O)ccc31)[C@H](c1ccc(OCCO)cc1)N1[C@H](c3ccccc3)[C@H](c3ccccc3)OC(=O)[C@H]1[C@@H]2C(=O)NC[C@H](O)c1ccccc1,-1.31,0.494,-0.542,-0.193,-0.158,-1.49,0.17 (inactive),0.235,-0.391,0.32 (inactive),0.637,1.82 (inactive),0.0592 (inactive),-1.88 (inactive),2.18 (inactive),1.54 (inactive),0.48 (inactive),-0.532 (inactive),-0.45,-0.153
[N-]=[N+]=NC[C@H](Cc1ccccc1)NC(=O)c1ccccc1,0.431,0.474,0.611,0.357,0.661,0.581,0.219 (inactive),-0.0299,0.171,1.19 (inactive),0.198,-3.7 (inactive),1.46 (inactive),-0.178 (inactive),-0.382 (inactive),-0.401 (inactive),0.487 (inactive),0.352 (inactive),0.839,-0.394
CCOC(=O)C1=C[C@@H](c2ccccc2)N(S(=O)(=O)c2ccc(C)cc2)[C@H]1c1ccccc1,-0.834,-0.926,-0.813,-1.14,-1.16,1.62,-2.52 (inactive),-0.368,-0.0131,0.537 (inactive),-0.443,0.779 (inactive),-1.38 (inactive),-0.629 (inactive),0.878 (inactive),0.398 (inactive),-0.86 (inactive),-0.605 (inactive),-0.549,0.125
COCCOC(=O)N1C(=O)[C@@]2(c3cc(C#Cc4ccc(OC)cc4)ccc31)[C@H](c1ccc(OCCO)cc1)N1[C@H](c3ccccc3)[C@H](c3ccccc3)OC(=O)[C@H]1[C@@H]2C(=O)Nc1nc2ccccc2s1,-0.922,0.829,-1.26,-0.569,-1.26,-2.86,3.99 (inactive),-0.735,-1.13,-0.285 (inactive),1.62,1.21 (inactive),-0.606 (inactive),-1 (inactive),1.5 (inactive),1.56 (inactive),0.0318 (inactive),-0.389 (inactive),0.46,0.259
